Experimental data reported in PubChem BioAssay (NCI).
The panel holds about 83,000 compounds, 20% with a hit somewhere; the sample as a whole holds those more often.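 The test compound was applied at a single concentration to cells in 96-well plates for 48 hours, and percent growth was recorded.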 A number with no mark means an inactive call. Calls of active or inactive are those of the source. The calls were made as follows: active = growth percent below 10; inactive = the rest.

Columns and labels:
Test in all cases: NCI-60 one-dose screen, 48 h (100 = growth as untreated, 0 = no growth, -100 = all killed)
Settings in all cases: 10 µM unless noted
HCT-15 colon = tested on: HCT-15 colon
HT29 colon = tested on: HT29 colon
SNB-75 CNS = tested on: SNB-75 CNS
SNB-19 CNS = tested on: SNB-19 CNS
U251 CNS = tested on: U251 CNS
PC-3 prostate = tested on: PC-3 prostate
SK-MEL-5 melanoma = tested on: SK-MEL-5 melanoma
UACC-62 melanoma = tested on: UACC-62 melanoma
LOX IMVI melanoma = tested on: LOX IMVI melanoma
SK-MEL-28 melanoma = tested on: SK-MEL-28 melanoma
SK-MEL-2 melanoma = tested on: SK-MEL-2 melanoma
EKVX NSCLC = tested on: EKVX NSCLC
SN12C renal = tested on: SN12C renal
UO-31 renal = tested on: UO-31 renal
TK-10 renal = tested on: TK-10 renal
ACHN renal = tested on: ACHN renal
CAKI-1 renal = tested on: CAKI-1 renal
A498 renal = tested on: A498 renal
CCRF-CEM leukemia = tested on: CCRF-CEM leukemia
MOLT-4 leukemia = tested on: MOLT-4 leukemia

Compound | growth (HCT-15 colon) | growth (HT29 colon) | growth (SNB-75 CNS) | growth (SNB-19 CNS) | growth (U251 CNS) | growth (PC-3 prostate) | growth (SK-MEL-5 melanoma) | growth (UACC-62 melanoma) | growth (LOX IMVI melanoma) | growth (SK-MEL-28 melanoma) | growth (SK-MEL-2 melanoma) | growth (EKVX NSCLC) | growth (SN12C renal) | growth (UO-31 renal) | growth (TK-10 renal) | growth (ACHN renal) | growth (CAKI-1 renal) | growth (A498 renal) | growth (CCRF-CEM leukemia) | growth (MOLT-4 leukemia)
O=C(O)CCCn1c(SCc2c(Cl)cccc2Cl)nc2ccsc2c1=O | 30.7% | 4.21% (active) | -13.8% (active) | 31% | 18.1% | 14.5% | 16.8% | 28.3% | 28% | 57.6% | 31.3% | 52.2% | 53.3% | 37.5% | 48% | 46.7% | 30.6% | -1.92% (active) | 19.6% | 21.7%
Cn1cc(-c2nonc2-c2c[nH]c3ccc(F)cc23)c2cc(Br)ccc21 | 30.4% | 20.9% | 45.5% | 58% | 41.4% | 44.2% | 76.6% | 52.9% | 9.44% (active) | 73.2% | 71.5% | 37.6% | 63.7% | 30.4% | 57% | 38.4% | 25.3% | 44.8% | 40.7% | 32.1%
CC[C@H](C)[C@H](NC(=O)[C@H](CCCNC(=N)N)NC(=O)[C@H](Cc1c[nH]c2ccccc12)NC(=O)[C@@H](NC(=O)[C@H](CCCCN)NC(=O)[C@H](CCCCN)NC(=O)[C@@H](NC(=O)[C@@H](NC(=O)[C@@H](NC(=O)[C@H](CCCCN)NC(=O)[C@H](Cc1ccccc1)NC(=O)[C@H](CCCCN)NC(=O)[C@H](CCCCN)NC(=O)[C@H](Cc1ccccc1)NC(=O)[C@@H](NC(=O)[C@@H](N)CCCCN)[C@@H](C)CC)[C@@H](C)O)[C@@H](C)CC)[C@@H](C)CC)C(C)C)C(=O)N[C@@H](Cc1ccccc1)C(=O)NCC(=O)N[C@@H](CCCNC(=N)N)C(=O)N[C@@H](Cc1ccccc1)C(N)=O | -43% (active) | -35.7% (active) | -34% (active) | -35.9% (active) | -44.1% (active) | -25.9% (active) | 3.57% (active) | -65.7% (active) | -11% (active) | -31.7% (active) | -37.5% (active) | -71% (active) | -56.1% (active) | -68.2% (active) | -69.4% (active) | -54.7% (active) | -52.2% (active) | -40.9% (active) | 17.6% | 29%
Cc1cccc(NC(=O)CSc2nc3ccc([N+](=O)[O-])cc3[nH]2)c1 | 75.1% | 90.4% | 70% | 80.3% | 74.5% | 75.1% | 52% | 42.6% | 81.4% | 80.7% | 98.5% | 70.9% | 80.7% | 54.2% | 97.3% | 82.5% | 61.4% | 63.5% | 78.4% | 77.2%
Oc1c(CN2CCCC2)cc(COCc2ccccc2)c2cccnc12 | 11.3% | 74.4% | 44.9% | 25.5% | 1.08% (active) | 24.9% | -11.1% (active) | -19.9% (active) | 2.6% (active) | 31% | 19.2% | 31.7% | 27.9% | -1.58% (active) | 10.7% | 6.14% (active) | 10.5% | 19.3% | 6.37% (active) | 9.79% (active)
C=C1C(=O)O[C@H]2[C@H]1CC/C(COC(=O)NCc1ccc(Cn3c(=O)sn(-c4ccc(OC)cc4)c3=O)cc1)=C\CC[C@@]1(C)O[C@@H]21 | 4.27% (active) | -15.5% (active) | 96% | 94.8% | 77.7% | 70.3% | 97.9% | 60.7% | 25% | 71% | 68.1% | 97.1% | 65.2% | -14.6% (active) | 1.08% (active) | -8.56% (active) | 55.9% | 89.2% | -34.7% (active) | -12.2% (active)
CC1(C)CC[C@]2(C(=O)O)CC[C@]3(C)C(=CC[C@@H]4[C@@]5(C)C[C@@H](Cc6cn([C@@H]7O[C@H](CO)[C@@H](O)[C@H](O)[C@H]7O)nn6)[C@H](O)C(C)(C)[C@@H]5CC[C@]43C)[C@@H]2C1 | 106% | 99.1% | 92% | 97% | 92% | 93.4% | 100% | 93.2% | 99.4% | 103% | 113% | 99.4% | 99.7% | 96.3% | 93.6% | 100% | 98.3% | 98.8% | 96.4% | 83.4%
CC(C)C[C@@H](C(=O)N[C@H](C(=O)OC1CCCC1)c1ccccc1)[C@H](O)C(=O)NO | 58.4% | 58% | 101% | 76.2% | 45.7% | 49.6% | 59.8% | 68.8% | 54.2% | 63.2% | 33.2% | 67.5% | 86.5% | 50.8% | 70.4% | 85.9% | 76.2% | 40.7% | 67.8% | 63.4%
Cc1cc2nc(-c3c(-c4ccc(F)cc4)nc4sccn34)[nH]c2cc1C | 93% | 96.3% | 105% | 96.1% | 95.4% | 90.5% | 86.3% | 89% | 88.8% | 95.2% | 100% | 103% | 98.6% | 78.6% | 86% | 93.6% | 89.9% | 89.2% | 90.1% | 83.4%
CC1(C)CC[C@]2(C(=O)N3CCOCC3)CC[C@]3(C)C(=CC[C@@H]4[C@@]5(C)C/C(=C/c6ccncc6)C(=O)C(C)(C)[C@@H]5CC[C@]43C)[C@@H]2C1 | 7.19% (active) | 5.31% (active) | 43% | 47.5% | 18.4% | 10.9% | -63.5% (active) | 2.88% (active) | -84% (active) | -14.4% (active) | -6.74% (active) | 14.5% | 18% | 11% | 35.9% | 15.6% | 16.7% | -20.3% (active) | -6.27% (active) | -16.9% (active)
CC1(C)CC2=C3C=C[C@@H]4[C@@]5(C)CC[C@H](O)C(C)(C)[C@@H]5CC[C@@]4(C)[C@]3(C)CC[C@@]2(C(=O)O)CC1=O | 28% | 35.7% | 16.8% | 68.9% | 32.3% | 45% | 25.3% | 53.6% | 46.9% | 30.9% | 37.1% | 61.4% | 54.4% | 16.5% | 33.5% | 13% | 28.2% | 57% | 25.2% | 44.2%
COc1ccc(C(O)c2cc3c(N)c(C(=O)Nc4cccc(Cl)c4)sc3nc2C)cc1 (stereo not given) | 11.6% | 8.32% (active) | 31.2% | 28.3% | 23.6% | 27.3% | -16.9% (active) | 27.5% | 30.7% | 65.8% | 53.7% | 48.4% | 22.2% | 45.4% | 64% | 30.3% | 24.7% | 8.34% (active) | 8.82% (active) | 15.4%
CNC(=O)c1cc(Oc2ccc3nc(NC(=O)Nc4ccc(Cl)c(Cl)c4)sc3c2)ccn1 | 55% | 36.4% | -38.3% (active) | 74.9% | 24% | -24.7% (active) | 72.7% | 75.8% | -91.9% (active) | 41.4% | 80.8% | 8.47% (active) | 57.3% | 39.9% | 66.3% | 70% | 103% | 93.6% | 42.5% | 66.2%
